# Results filed as inconclusive are left out. Calls of active or inactive are those of the source. Rule for the calls: active = hit-call score of the fitted dose curve at least 0.9, where 1 is the maximum; inactive = score below 0.9.
# Target: Neuropeptide Y receptor type 2 (Homo sapiens) (UniProt P49146)
# Assay: ERF_FR_GPCR_hNPY2R: Eurofins (ERF) G Protein-Coupled Receptor (GPCR) Radioligand Binding LeadHunter Assay for human Neuropeptide Y Receptor Y2 Agoniam
# Protocol: ERF_FR_GPCR_hNPY2R is a biochemical, single-readout assay that uses extracted gene-proteins in a cell-free assay. Measurements were taken 1 hour after chemical dosing in a 96-well plate. See Y2 Human Neuropeptide Y GPCR Binding (Agonist Radioligand) Assay, Cerep.ERF_FR_GPCR_hNPY2R is an assay component calculated from the ERF_FR_GPCR_hNPY2R assay. It is designed to measure radioligand binding using a type of binding reporter as detected by scintillation counting with radiometry technology.Data from the assay component ERF_FR_GPCR_hNPY2R was analyzed at the assay endpoint, ERF_FR_GPCR_hNPY2R, in the positive analysis fitting direction relative to DMSO as the negative control and baseline of activity. Using a type of binding reporter, gain-of-signal activity can be used to understand changes in binding as they relate to gene NPY2R. To generalize the intended target to other relatable targets, this assay endpoint is annotated to the gpcr intended target family, where the subfamily is neuropeptide Y.
# Human cells are incubated for 60 minutes at 37 C with [125I]peptide YY ligand (0.015 nM) and NYP as control inhibitor. Test Sample Requirements: Minimum for 1) Screen: 60 ul of 10 mM stock -OR- 1 mg (pre-weighed) for 10 uM final testing. 2) Dose Response: 90 ul of 10 mM stock -OR- 1 mg (pre-weighed) for a top concentration at 10 uM.
# Neuropeptide Y receptor type 2 (Homo sapiens), sequence (P49146 whole entry, looked up): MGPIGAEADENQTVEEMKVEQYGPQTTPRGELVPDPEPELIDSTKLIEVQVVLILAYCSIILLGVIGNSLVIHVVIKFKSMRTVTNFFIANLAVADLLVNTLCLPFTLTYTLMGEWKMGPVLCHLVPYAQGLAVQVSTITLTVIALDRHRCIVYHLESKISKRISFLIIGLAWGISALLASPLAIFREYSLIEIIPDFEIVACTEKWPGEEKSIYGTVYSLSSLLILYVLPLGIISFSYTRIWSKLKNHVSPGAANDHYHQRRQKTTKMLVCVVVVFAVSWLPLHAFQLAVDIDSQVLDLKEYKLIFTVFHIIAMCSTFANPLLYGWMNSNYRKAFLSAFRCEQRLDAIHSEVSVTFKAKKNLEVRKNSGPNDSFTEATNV
row,Structure (SMILES),outcome
1,O=C(/C=C/c1ccc(O)cc1)CC(=O)/C=C/c1ccc(O)cc1,inactive

# Reference: PubChem BioAssay AID2284166 (EPA ToxCast)
